# aGal spleen mod: qHTS Assay for Inhibitors and Activators of Human alpha-Galactosidase From Spleen Homogenate; Alpha-galactosidase A (Homo sapiens), P06280; human spleen homogenate, 4MU-alpha-Gal fluorescence, 40 min; Potency, µM (titrated, usually from 80 µM), without a hit: at the highest dose activity change, negative = inhibition, usual class: inhibitors; 240,000 tested, 0.008% active; AID 2107, 2009;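 further: potency means the concentration at half of the fitted maximal effect; 0% = enzyme with vehicle and -100% = no enzyme basal signal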
#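 Human spleen homogenate (1 ug) as enzyme source, 4-methylumbelliferyl-alpha-D-galactopyranoside 1 mM final, citrate/phosphate pH 5.0 with 0.01% Tween-20. Compounds 40 min at 37C, NaOH/glycine stop; fluorescence Ex 365/Em 440, Hill-fit AC50.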
# HPGD inh: qHTS Assay for Inhibitors of HPGD (15-Hydroxyprostaglandin Dehydrogenase) | purified HPGD, NADH fluorescence kinetic, PGE2 substrate | Potency, µM, for inactives: at the highest dose activity change, negative = inhibition, most hits filed as inhibitors | 150,000 tested, 4.3% active | AID 894, 2007; active means well fitted inhibition curve with a large enough effect, not every such curve was filed as active; inconclusive means small, poorly fitted or top-dose-only effect, or another doubt; inactive means no such curve, though single readings can be large or run the other way; further: potency means the concentration at half of the fitted maximal effect
#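 20 nM HPGD preincubated 15 min at room temperature with compound in 50 mM Tris-HCl pH 8, 0.01% Tween 20. Started with 1 mM NAD+ and 30 uM prostaglandin E2; NADH fluorescence (360/450 nm) read 5 times over 30-s intervals, last minus first.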
# ALDH1A1 inh: qHTS Assay for Inhibitors of Aldehyde Dehydrogenase 1 (ALDH1A1); Purified ALDH1A1, NADH fluorescence, propionaldehyde substrate; Potency, µM (titrated, usually from 75.3 µM), for the others: at the highest dose activity, negative = inhibition, most hits filed as inhibitors; 220,000 tested, 7.3% active; active means well fitted inhibition curve with a large enough effect, not every such curve was filed as active; inconclusive means small, poorly fitted or top-dose-only effect, or another doubt; inactive means no such curve, though single readings can be large or run the other way;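 further: potency means the concentration at half of the fitted maximal effect; plate controls were no enzyme wells and a reference inhibitor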
# PNC assembly inh: High Content Assay for Compounds that inhibit the Assembly of the Perinucleolar Compartment | 140,000 tested, 3.1% active | PC3M PTB-GFP, PNC prevalence imaging, 16 h; hits give low values | activity change (PNC), negative = inhibition, % at 10 µM;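 active means readout at or below -70, meaning at least 70% loss of cells showing the perinucleolar compartment, a nuclear body marking cancer cells; inconclusive means readout between -30 and a set limit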;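 further: plate controls were DMSO wells for no effect and camptothecin positive control wells for full effect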
#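 Read-out is percentage of cells bearing a perinucleolar compartment, from automated 20x imaging of fixed, Hoechst-stained PC3M PTB-GFP cells. Cells were seeded 4 h, then exposed 16 h to compound (23 nl of library stock) in duplicate plates.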
# GLA inh pH 4.5: qHTS Assay for Inhibitors of Human alpha-Galactosidase at pH 4.5; Alpha-galactosidase A (Homo sapiens), P06280; purified enzyme, 4-MU-alpha-Gal fluorescence, pH 4.5; activity change, negative = inhibition, % at 105 µM; 230,000 tested, under 10 active; AID 1467, 2008;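 further: 0% = full activity with enzyme and -100% = basal without enzyme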
# ALOX12 inhib: qHTS Assay for Inhibitors of 12-hLO (12-human lipoxygenase); AID 1452, 2008; Potency, µM (highest dose often 57.1 µM), inactives show at the highest dose activity change, negative = inhibition, usual class: inhibitors; purified 12-hLO, xylenol orange hydroperoxide absorbance; Polyunsaturated fatty acid lipoxygenase ALOX12 (Homo sapiens), P18054; 150,000 tested, 0.12% active; further: potency means the concentration at half of the fitted maximal effect; nearly all actives have a fitted effect of over 55% in size
# Target sequence (P18054 whole entry, looked up): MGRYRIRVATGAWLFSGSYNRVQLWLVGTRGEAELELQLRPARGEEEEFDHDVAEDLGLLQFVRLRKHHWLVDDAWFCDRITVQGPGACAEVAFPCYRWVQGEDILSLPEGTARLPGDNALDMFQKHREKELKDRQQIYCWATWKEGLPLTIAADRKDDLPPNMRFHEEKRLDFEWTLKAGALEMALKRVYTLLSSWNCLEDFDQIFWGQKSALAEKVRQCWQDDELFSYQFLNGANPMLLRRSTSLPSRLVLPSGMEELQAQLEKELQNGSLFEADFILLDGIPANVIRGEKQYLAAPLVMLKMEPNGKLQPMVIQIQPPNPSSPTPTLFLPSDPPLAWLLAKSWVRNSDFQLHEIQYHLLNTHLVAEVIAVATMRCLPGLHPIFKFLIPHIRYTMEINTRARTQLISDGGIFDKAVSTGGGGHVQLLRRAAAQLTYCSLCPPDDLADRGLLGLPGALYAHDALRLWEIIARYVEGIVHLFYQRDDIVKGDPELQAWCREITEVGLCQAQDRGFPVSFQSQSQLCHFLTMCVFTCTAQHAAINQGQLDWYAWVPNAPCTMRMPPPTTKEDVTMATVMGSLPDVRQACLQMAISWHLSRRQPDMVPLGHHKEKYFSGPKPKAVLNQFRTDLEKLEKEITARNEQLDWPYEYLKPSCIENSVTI
#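 Hydroperoxide formation by human 12-lipoxygenase from 40 uM arachidonic acid was followed colorimetrically via ferric-xylenol orange complex, using the 573/405 nm absorbance ratio. Enzyme concentration was 150 nM, with 30 min reaction at room temperature.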
# * marks the source's active call; other numbers are inactive results; ? = inconclusive; · = not tested or not shown; [ ] = remark or other dose. Compounds with a hit are over-represented: about 10% of the library has one in this group of screens. Unless noted, the call rests on the fitted dose curve; in most records, active means well fitted curve in the direction sought with a large enough effect; inconclusive means small, poorly fitted or top-dose-only effect, or another doubt; inactive means no such curve, though single readings can be large; an effect the other way counts as inactive or inconclusive. Unless noted, on the % scale 0 is the no-effect control and ±100 the full control effect.
SMILES,aGal spleen mod,HPGD inh,ALDH1A1 inh,PNC assembly inh,GLA inh pH 4.5,ALOX12 inhib
CS(=O)(=O)N1CCCC(C(=O)NCc2ccccn2)C1 (centres undefined),1.5%,-2.1%,-12.6%,-110.4*,0.3,2.2%
c1ccc(CCCCNCC2COc3ccccc3O2)cc1 (centres undefined),-14.8%,·,?,·,-7.6,·
CC(=O)O[C@@H]1[C@@]2(C)O[C@H]2CC[C@]23O[C@H]2[C@H](OC3=O)C2=C(C)C(=O)O[C@@]21O,8.0%,1.1%,28.2µM*,46.3,-0.5,-1.9%
O=C(c1cccc(Cl)c1)N1CCN(c2ncnc3c2cnn3-c2ccccc2)CC1,2.2%,·,7.94µM*,·,0.0,·
CCN(Cc1ccccc1)C(=O)CSc1nncn1C,-0.8%,·,31.6µM*,·,-10.0,·
O=C(NCCO)c1ccc(-n2c(=O)c(=O)[nH]c3ccccc32)cc1,·,-6.4%,-1.8%,·,·,-0.4%
O=C1COc2ccc(C(=O)COC(=O)Cn3cnc4ccccc43)cc2N1,-0.4%,-11.8%,28.2µM*,?,3.3,-6.0%
COCCn1nnnc1CN(CCc1ccc(OC)c(OC)c1)Cc1cc2ccc(C)cc2[nH]c1=O,0.3%,-14.4%,11.2µM*,18.6,6.2,-6.3%
CC(Sc1ccccn1)C(=O)Nc1ccc(S(N)(=O)=O)cc1 (centres undefined),9.9%,-19.7%,-0.8%,-107.5*,-5.4,-6.1%
Cc1[nH]nc2c1C(c1cccnc1)N(c1ccc(Br)cc1)C2=O (centres undefined),21.8%,-11.7%,-4.7%,-83.1*,1.9,17.7%
CCc1ccccc1N1CSC2=C(C#N)C(c3ccccc3F)CC(=O)N2C1 (centres undefined),8.6%,5.62µM*,2.82µM*,?,0.0,?
O=C(O)CCn1nnc(-c2cccs2)n1,-1.8%,0.1%,16.7%,-104.8*,4.8,3.5%
COC(=O)c1ccccc1NC(=O)CSc1nnnn1-c1ccc(C)cc1C,-1.2%,-18.7%,?,-6.4,-4.9,-2.0%
COc1ccc(C(=O)/C=C/c2cc(OC)c(O)c(OC)c2)c(F)c1,7.7%,14.1µM*,?,4.2,-2.8,?
O=C(c1ccc(COCC(F)(F)F)o1)N1CCCC1,-5.5%,·,0.9%,·,3.3,·
COc1ccccc1N=c1oc2c(OC)cccc2cc1C(=O)NCc1ccco1,6.6%,·,?,?,4.5,-7.2%
CCc1nc(SCC(=O)Nc2c(C)nn(C)c2C)c2cnn(-c3ccccc3)c2n1,-6.1%,-6.3%,7.3%,23.3,-2.4,1.8%
O=C1CSC(=S)N1N1C(=O)c2cccc([N+](=O)[O-])c2C1=O,-3.6%,·,7.94µM*,·,2.3,·
N#CC(C#N)=Cc1cc2ccccc2nc1N1CCOCC1,9.4%,0.4%,11.2µM*,3.2,-19.1,-1.1%
Clc1ccc(C2CC(c3ccccc3)Nc3ncnn32)cc1 (centres undefined),1.2%,-0.4%,1.1%,-29.8,-5.0,3.2%
COc1cc(C2CC(=O)Oc3cc(C)c(Br)c(C)c32)cc(OC)c1OC (centres undefined),-4.8%,-16.7%,-8.1%,·,-12.1,-2.2%[0.00818 µM]
CCn1c(=O)cc(OCC(=O)N2CCN(C(=O)c3ccco3)CC2)c2ccccc21,-1.1%,-12.2%,17.8µM*,8.8,-6.6,-2.5%
Nc1ncnc2nc(-c3ccc(N4CCOCC4)nc3)cc(-c3cccc(Br)c3)c12,10.4%,?,?,·,-23.8,-3.0%
C#C[C@]1(O)CC[C@@H]2[C@H]3CCC4=CCCC[C@@H]4[C@@H]3CC[C@@]21C,10.2%[29.1 µM],-9.2%,?,·,-0.1,-2.0%[25.6 µM]
COc1ccc(N2C(=O)CC(C3CCCO3)C2=O)cc1 (centres undefined),-4.9%,·,10.6%,·,0.3,·
O=C(c1cn(-c2ccccc2)nc1-c1cccs1)N1CCOCC1,0.0%,-2.9%,-10.0%,73.2,0.7,4.2%
